High-throughput results: PubChem BioAssay, several laboratories
An excerpt weighted towards active compounds, which were near 4.6% of everything screened.
NLRP3 yeast inh – NALP3 inflammasome inhibitors in reconstituted yeast, primary screen, luminescence, uHTS | Yeast reconstituted NLRP3/ASC/caspase-1, beta-gal luminescence, 24 h | inhibition, % at 10 µM | hit rate 0.39% among 330,000;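 active = inhibition of 50% or more; inactive = inhibition below 50%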
TIM10 inh – growth inhibitors of isogenic TIM10 control yeast, primary screen, counter-screen for tim10-1 yeast inhibitor project, luminescence, uHTS; S. cerevisiae TIM10 strain growth, BacTiter-Glo luminescence, 24 h; inhibition, % at 10 µM; hit rate 1.4% among 330,000; AID 463195, 2010;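 active = inhibition of 40% or more at the single tested concentration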;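 note: wild-type TIM10 isogenic control strain grown at permissive 25 °C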
SKKanGAS inh – S. pyogenes SKKanGAS growth inhibitors in kanamycin, primary screen, streptokinase expression inhibitor project, SKKanGAS strain, BacTiter-Glo luminescence. 6 h. inhibition, % at 7.5 µM. hit rate 1.3% among 300,000. AID 1662, 2009;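 active = mean replicate score, as percent of positive control median, at least 50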;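 note: strain carries kanamycin resistance gene driven by streptokinase promoter and grows in 40 µg/ml kanamycin; loss of luminescence reflects streptokinase promoter inhibition or plain growth inhibition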
tim23-1 inh – growth inhibitors of tim23-1 mutant yeast, primary screen, luminescence, uHTS | hit rate 1.3% among 330,000 | inhibition, % at 20 µM | AID 463212, 2010 | S. cerevisiae tim23-1 growth, BacTiter-Glo luminescence, 24 h;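 active = growth inhibition of the mutant yeast at or above 50%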;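 note: temperature-sensitive mutant grown at 25 °C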
tim10-1 inh – growth inhibitors of tim10-1 mutant yeast, primary screen, luminescence, uHTS; AID 463190, 2010; inhibition, % at 20 µM; S. cerevisiae tim10-1 ts strain growth, BacTiter-Glo, 24 h; hit rate 2.2% among 330,000;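 active = inhibition of at least 40%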;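 note: mutant grown at 25 °C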
Numbers stand for hits; n = inactive; u = inconclusive; x = no result given.

SMILES	NLRP3 yeast inh	TIM10 inh	SKKanGAS inh	tim23-1 inh	tim10-1 inh
CSc1nc2nccc(-c3ccc(-c4ccccc4)cc3)n2n1	n	n	72.0	n	n
O=C(NCc1cccs1)c1cccn2c(=O)c3sccc3nc12	n	n	n	n	n
COc1ccc(CCNC(=O)C(=O)NCC2OCCN2S(=O)(=O)c2ccc(Cl)cc2)cc1OC (configuration not stated)	n	n	n	n	n
COc1ccc(CC(=O)O/N=C(\N)c2ccccn2)cc1OC	n	n	n	n	n
O=C(CN1C(=O)c2ccccc2C1=O)Nc1ccccc1N1CCOCC1	n	n	n	n	n
S=C(Nc1ccccc1)Nc1nc2ccccc2n1CCOc1ccccc1	n	n	n	n	n
O=C(O/N=C(\c1ccccc1)c1ccccn1)c1ccc(Cl)c(Cl)c1	n	n	n	n	n
COc1ccc2nc(N3C(=O)/C(=C/c4ccccc4)NC3=S)sc2c1	n	n	92	n	n
O=C(O)c1ccccc1C(=O)Nc1cccc([N+](=O)[O-])c1	n	n	n	n	n
COc1ccc(/C=C/C(=O)NC(=S)NNC(=O)c2cccnc2)cc1	n	n	60.1	n	n
CCc1ccc(/C=C2/SC(=S)N(CCCC(=O)Nc3ccccc3C(=O)O)C2=O)cc1	n	n	52	n	n
Cc1cc(N/N=C/c2ccc(Cl)cc2Cl)nc(NCc2ccccc2)n1	n	n	92.3	n	n
CCCOc1ccc(C(=O)NNC(=S)NC(=O)CC)cc1	n	n	106	n	n
Cc1ccccc1-n1cnc2cc(NCc3cccs3)ccc21	n	n	50	n	n
O=C(N/N=C\c1c(O)ccc2ccccc12)c1ccc(Cn2cccn2)o1	n	n	108.2	n	n
NCc1ccccc1	n	n	x	n	n
Oc1c(CN2CCN(c3ccccc3)CC2)cc(Br)c2cccnc12	x	x	90	x	x
COc1ccc(C2Oc3ccccc3C3=C2C(c2cccs2)n2ncnc2N3)cc1 (configuration not stated)	n	n	78.1	n	n
CCOc1ccc(/C=C/C(=O)c2c(O)cc(C)oc2=O)cc1	n	n	n	n	n
CCN(CC)c1ncnc2c1cnn2Cc1ccc(C)cc1	n	n	n	n	n
COc1ccc(N2CCN(C(=O)Cc3csc(NC(=O)Nc4ccccc4OC)n3)CC2)cc1	n	n	66	n	n
CC(=O)OCC1=C(C(=O)O)N2C(=O)C(NC(=O)CC(C)c3ccccc3)C2SC1 (configuration not stated)	n	n	x	n	n
O=C(CSc1ccccn1)N/N=C/c1cc([N+](=O)[O-])ccc1O	n	n	115	n	n
Cc1ccccc1C(=O)NCC(=O)OC1CCCCC1=O (configuration not stated)	n	n	n	n	n
Cc1[nH]c2ccccc2c1NC(=O)CN1CCN(c2cccc(C(F)(F)F)c2)CC1	n	n	x	n	n
SMILES	NLRP3 yeast inh	TIM10 inh	SKKanGAS inh	tim23-1 inh	tim10-1 inh
O=C(CN1C(=O)NC2(CCc3ccccc32)C1=O)c1ccc(Cl)cc1 (configuration not stated)	n	n	n	n	n
CCCCn1c(CCCNC(=O)c2ccco2)nc2ccccc21	n	n	53	n	n
Oc1c(N=NC(=S)Nc2ccccc2F)c2ccccc2n1Cc1ccc(Cl)cc1	n	n	57.7	n	n
O=C(CN1C(=O)S/C(=C\C=C\c2ccccc2)C1=O)Nc1ccccc1C(=O)O	n	n	70	n	n
O=C(COC(=O)c1ccccn1)c1ccc([N+](=O)[O-])cc1	n	n	n	n	n
CNc1nc(-c2c(C)n(C)c3ccc(OC)cc23)cs1	n	n	n	n	n
C[C@]12CCC(O)CC1CCC1C2CC[C@]2(C)C(c3cc(C(F)(F)F)n[nH]3)CCC12 (some centres not stated)	n	n	105.6	n	n
CC(c1ccco1)N(C(=O)c1ccccc1F)c1ccccn1 (configuration not stated)	n	n	n	n	n
COc1ccccc1C(=O)NC(=S)NNC(=O)c1sc2ccccc2c1Cl	n	n	118	n	n
O=C(Nc1nc2ccc(F)cc2s1)c1ccccn1	n	n	98	n	n
CC(=O)Nc1nc2ccccc2n1CCOc1ccccc1	n	n	63	n	n
Cc1ccc(C(=O)NC(=S)N2CCN(c3cc(C)ccc3C)CC2)cc1	n	n	u	n	n
O=[N+]([O-])c1ccc(O)c(/C=N/Nc2ccc(Cl)nn2)c1	n	n	102	n	n
Oc1ccc(-c2nc3c4c(ncn3n2)-c2ccccc2CC42CCCC2)cc1	n	n	95	n	n
CCN(CC)S(=O)(=O)c1ccc(N2CCOCC2)c(NC(=O)c2[nH]c(C)c(C(C)=O)c2C)c1	n	n	x	n	n
CCN1C(=O)CC(c2ccc(OC(C)C)cc2)C1=O (configuration not stated)	n	n	n	n	n
COCCNC(=O)C(c1ccc(F)cc1)N(C(=O)CCC(=O)Nc1ccccn1)C1CCCCC1 (configuration not stated)	n	n	n	n	n
O=S(=O)(c1cccc(NC(=S)N2CCN(c3ccccc3)CC2)c1)C(F)F	n	n	n	n	n
C[C@@H](NC(=O)c1nc[nH]c1C(=O)N[C@@H](Cc1ccccc1)C(=O)OC(C)(C)C)c1ccccc1	n	n	84	n	n
CC(C)c1nc(N2CCN(C(=O)c3ccccc3)CC2)c(C#N)c2c1COC(C)(C)C2	n	n	n	n	n
COc1ccc(CN(Cc2ccccn2)S(=O)(=O)c2ccc(-n3cnnn3)c(OC)c2)cc1	n	n	n	n	n
CCNc1nc(NCC)nc(-n2nc(C)cc2C)n1	n	n	87	n	n
COc1ccc(-c2coc3c(C)c4oc(=O)c(CCC(=O)O)c(C)c4cc23)cc1	n	n	53.2	n	n
COc1ccccc1C(=O)NNC(=S)NC(=O)c1cccs1	n	n	104	n	n
CC(C)(C)NC(=O)CSc1nc2cccnc2n1C1CCCCC1	n	n	n	n	n
SMILES	NLRP3 yeast inh	TIM10 inh	SKKanGAS inh	tim23-1 inh	tim10-1 inh
CCCCCCc1cc2cc(-c3nnc(-c4ccccc4O)o3)c(=O)oc2cc1O	n	n	98	n	n
CC(Oc1ccc(Cl)cc1Cl)C(=O)Nc1ccc(N2CCN(C)CC2)cc1 (configuration not stated)	n	n	n	n	n
NS(=O)(=O)Cc1noc2ccccc12	n	n	n	n	n
COC(=O)N/N=C/c1ccc([N+](=O)[O-])o1	n	n	n	n	n
O=C(N/N=C/c1cc([N+](=O)[O-])ccc1O)c1cccc(NC(=O)c2cccc(Cl)c2)c1	n	n	77	n	n
Cc1c(Cl)ccc2c(C(=O)Nc3cc(C(C)(C)C)on3)cc(-c3ccccn3)nc12	n	n	62	n	n
CCOC(=O)C1=NN(C(=O)c2ccc(C)cc2)C(O)(c2ccc(Cl)cc2)C1 (configuration not stated)	n	n	55	n	n
